Drawing on paper PMC7862700, “An all-to-all approach to the identification of sequence-specific readers for epigenetic DNA modifications on cytosine”, this text covers binding signal for one sequence.

Common to all, as to experiment: DAPPL (digital affinity profiling via proximity ligation, sequencing); 10 mM Tris-HCl pH 7.5, 50 mM NaCl, 1 mM DTT, 4% glycerol, room temperature, 30 min; GST-TFs on glutathione beads, 16-mer random dsDNA library, 0.1% formaldehyde crosslink after washing; high values mean tight binding
For one assay, the target named is T1, FLI1 (Homo sapiens, UniProt Q01543 1-452).
T1 sequence: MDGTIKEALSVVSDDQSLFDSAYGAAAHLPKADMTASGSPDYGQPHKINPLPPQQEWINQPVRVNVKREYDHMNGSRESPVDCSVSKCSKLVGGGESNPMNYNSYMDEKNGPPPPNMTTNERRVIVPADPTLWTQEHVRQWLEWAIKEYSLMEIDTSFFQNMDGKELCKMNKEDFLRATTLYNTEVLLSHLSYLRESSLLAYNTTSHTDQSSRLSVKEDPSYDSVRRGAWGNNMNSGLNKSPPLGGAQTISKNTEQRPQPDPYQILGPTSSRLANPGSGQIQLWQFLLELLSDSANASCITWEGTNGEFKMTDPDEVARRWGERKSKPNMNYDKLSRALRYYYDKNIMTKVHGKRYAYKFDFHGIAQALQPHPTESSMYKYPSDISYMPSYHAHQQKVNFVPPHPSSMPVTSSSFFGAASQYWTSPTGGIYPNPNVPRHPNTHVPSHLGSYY
The note with it: protein: recombinant; tags: N-terminal GST; dsDNA, one strand shown. The gist of the method: (§1)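 Sequencing on an Illumina NextSeq500 followed washing, crosslinking with 0.1% formaldehyde, proximity ligation (BsaI/T4 ligase, 1 h, 37 °C) and PCR amplification of pools that had been incubated for 30 min at room temperature with 200 nmole of a random double-stranded 16-mer DNA library in Tris/NaCl/DTT/glycerol buffer. Each pool held DNA-barcoded human transcription factors, expressed in yeast as GST fusions and captured on glutathione beads, plus a tag-only sample. Binding signal is a hexamer's read frequency for a factor divided by its frequency in the tag-only sample.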

Another assay deals with T2, ELK1 (Homo sapiens, UniProt P19419 1-428).
T2 sequence: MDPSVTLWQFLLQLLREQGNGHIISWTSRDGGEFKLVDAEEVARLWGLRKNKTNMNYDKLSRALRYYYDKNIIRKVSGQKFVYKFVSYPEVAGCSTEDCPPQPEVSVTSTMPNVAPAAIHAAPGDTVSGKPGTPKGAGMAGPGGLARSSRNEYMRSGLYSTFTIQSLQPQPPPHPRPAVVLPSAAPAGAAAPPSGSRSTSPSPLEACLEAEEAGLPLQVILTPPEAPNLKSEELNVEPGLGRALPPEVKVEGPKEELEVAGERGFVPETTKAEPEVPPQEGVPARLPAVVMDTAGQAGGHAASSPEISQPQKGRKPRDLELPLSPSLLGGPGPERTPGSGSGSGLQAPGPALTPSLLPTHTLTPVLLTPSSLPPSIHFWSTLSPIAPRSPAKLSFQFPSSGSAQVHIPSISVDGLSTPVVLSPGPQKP
The note with it: protein: recombinant; tags: N-terminal GST; dsDNA, one strand shown. The essentials:
as §1

For another assay, the target named is T3, ERG (Homo sapiens, UniProt P11308 1-479).
T3 sequence: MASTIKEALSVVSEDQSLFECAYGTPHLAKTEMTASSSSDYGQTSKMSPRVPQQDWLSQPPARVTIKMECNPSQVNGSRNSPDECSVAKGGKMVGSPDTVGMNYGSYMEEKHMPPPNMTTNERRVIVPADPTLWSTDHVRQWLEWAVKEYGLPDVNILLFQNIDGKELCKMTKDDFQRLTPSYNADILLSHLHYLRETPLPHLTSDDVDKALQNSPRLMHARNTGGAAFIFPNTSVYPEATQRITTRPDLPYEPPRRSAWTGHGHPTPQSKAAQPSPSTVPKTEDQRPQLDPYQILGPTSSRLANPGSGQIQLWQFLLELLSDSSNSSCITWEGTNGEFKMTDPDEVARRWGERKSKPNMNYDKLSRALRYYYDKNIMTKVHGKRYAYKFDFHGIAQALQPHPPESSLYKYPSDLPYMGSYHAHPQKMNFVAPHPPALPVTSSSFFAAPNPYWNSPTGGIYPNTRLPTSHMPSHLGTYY
The note with it: protein: recombinant; tags: N-terminal GST; dsDNA, one strand shown. The gist of the method: as §1

A further assay addresses ELF1 (Homo sapiens, UniProt P32519 1-619). Particulars: protein: recombinant; tags: N-terminal GST; dsDNA, one strand shown. The gist of the method: as §1
In a further assay the target is T4, EHF (Homo sapiens, UniProt Q9NZC4 1-300).
T4 sequence: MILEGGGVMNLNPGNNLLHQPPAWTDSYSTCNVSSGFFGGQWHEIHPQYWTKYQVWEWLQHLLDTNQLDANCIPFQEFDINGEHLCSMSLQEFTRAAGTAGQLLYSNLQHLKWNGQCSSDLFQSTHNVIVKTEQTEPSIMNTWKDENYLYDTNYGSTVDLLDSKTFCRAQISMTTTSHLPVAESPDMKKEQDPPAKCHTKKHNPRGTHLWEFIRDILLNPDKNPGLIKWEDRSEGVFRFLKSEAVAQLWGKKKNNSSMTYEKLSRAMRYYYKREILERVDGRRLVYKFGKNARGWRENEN
Particulars: protein: recombinant; tags: N-terminal GST; dsDNA, one strand shown. The essentials: as §1

Another assay addresses SPI1 (Homo sapiens, UniProt P17947 1-270). Particulars: protein: recombinant; tags: N-terminal GST; dsDNA, one strand shown. The gist of the method:
as §1

For the next assay, the target named is SPIB (Homo sapiens, UniProt Q01892 1-262). The note with it: protein: recombinant; tags: N-terminal GST; dsDNA, one strand shown. The essentials: as §1
Chain of SPIB (Q01892 whole entry): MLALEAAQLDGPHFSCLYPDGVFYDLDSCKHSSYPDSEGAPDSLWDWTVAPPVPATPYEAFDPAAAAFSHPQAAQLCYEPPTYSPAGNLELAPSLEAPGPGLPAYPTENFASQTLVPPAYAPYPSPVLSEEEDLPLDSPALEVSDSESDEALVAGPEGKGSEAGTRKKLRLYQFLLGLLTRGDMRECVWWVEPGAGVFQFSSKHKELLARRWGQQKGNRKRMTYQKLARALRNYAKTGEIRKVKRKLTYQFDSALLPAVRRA
The target in the next assay is T5, ELK3 (Homo sapiens, UniProt P41970 1-407).
T5 sequence: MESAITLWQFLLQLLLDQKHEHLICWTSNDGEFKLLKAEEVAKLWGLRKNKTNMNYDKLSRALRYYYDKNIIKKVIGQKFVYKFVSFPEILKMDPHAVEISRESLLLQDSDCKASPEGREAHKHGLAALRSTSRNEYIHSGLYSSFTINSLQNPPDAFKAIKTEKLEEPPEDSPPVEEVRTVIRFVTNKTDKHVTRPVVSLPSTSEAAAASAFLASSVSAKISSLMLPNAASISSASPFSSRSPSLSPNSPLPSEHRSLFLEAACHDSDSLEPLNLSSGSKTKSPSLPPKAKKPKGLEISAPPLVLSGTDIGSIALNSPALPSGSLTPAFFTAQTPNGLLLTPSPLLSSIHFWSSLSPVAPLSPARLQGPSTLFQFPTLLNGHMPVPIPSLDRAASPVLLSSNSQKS
Particulars: protein: recombinant; tags: N-terminal GST; dsDNA, one strand shown. The essentials: as §1

Another assay addresses T6, FEV (Homo sapiens, UniProt Q99581 1-238).
T6 sequence: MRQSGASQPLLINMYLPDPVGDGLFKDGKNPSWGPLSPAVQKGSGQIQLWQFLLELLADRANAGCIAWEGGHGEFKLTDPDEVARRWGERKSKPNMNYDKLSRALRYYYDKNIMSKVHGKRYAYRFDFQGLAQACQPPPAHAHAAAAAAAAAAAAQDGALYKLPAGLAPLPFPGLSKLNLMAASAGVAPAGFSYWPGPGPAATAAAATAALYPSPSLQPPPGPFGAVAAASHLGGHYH
The note with it: protein: recombinant; tags: N-terminal GST; dsDNA, one strand shown. The gist of the method: as §1

For another assay, the target named is ETV5 (Homo sapiens, UniProt P41161 1-510). The note with it: protein: recombinant; tags: N-terminal GST; dsDNA, one strand shown. The gist of the method:
as §1

The next assay concerns the target HSF1 (Homo sapiens, UniProt Q00613 1-529). The note with it: protein: recombinant; tags: N-terminal GST; chain copies: 3; dsDNA, one strand shown. The gist of the method: as §1
The target of another assay is T7, SPIC (Homo sapiens, UniProt Q8N5J4 1-248).
T7 sequence: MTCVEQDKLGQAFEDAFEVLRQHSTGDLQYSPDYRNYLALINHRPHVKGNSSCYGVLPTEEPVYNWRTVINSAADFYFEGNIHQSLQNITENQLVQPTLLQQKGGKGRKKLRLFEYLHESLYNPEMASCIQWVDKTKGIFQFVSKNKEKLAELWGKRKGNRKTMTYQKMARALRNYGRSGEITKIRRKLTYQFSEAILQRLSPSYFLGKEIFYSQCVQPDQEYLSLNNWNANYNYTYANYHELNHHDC
The note with it: protein: recombinant; tags: N-terminal GST; dsDNA, one strand shown. The essentials: as §1

For another assay, the target named is ELF4 (Homo sapiens, UniProt Q99607 1-663). The note with it: protein: recombinant; tags: N-terminal GST; dsDNA, one strand shown. The gist of the method:
as §1

The target in another assay is T8, ELK4 (Homo sapiens, UniProt P28324-2 1-405).
T8 sequence: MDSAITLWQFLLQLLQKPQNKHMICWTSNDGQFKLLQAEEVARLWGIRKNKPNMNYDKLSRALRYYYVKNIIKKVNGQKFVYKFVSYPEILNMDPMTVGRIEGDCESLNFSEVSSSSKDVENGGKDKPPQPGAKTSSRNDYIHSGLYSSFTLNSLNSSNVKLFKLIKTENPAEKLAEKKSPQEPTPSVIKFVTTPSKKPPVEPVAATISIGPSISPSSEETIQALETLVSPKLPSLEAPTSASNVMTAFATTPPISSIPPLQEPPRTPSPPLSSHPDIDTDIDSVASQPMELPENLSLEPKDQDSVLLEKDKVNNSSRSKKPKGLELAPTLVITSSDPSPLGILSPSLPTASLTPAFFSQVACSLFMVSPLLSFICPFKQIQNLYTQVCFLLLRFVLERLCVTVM
Particulars: protein: recombinant; tags: N-terminal GST; dsDNA, one strand shown. The gist of the method: as §1

The target in the next assay is T9, ETV2 (Homo sapiens, UniProt O00321 1-342).
T9 sequence: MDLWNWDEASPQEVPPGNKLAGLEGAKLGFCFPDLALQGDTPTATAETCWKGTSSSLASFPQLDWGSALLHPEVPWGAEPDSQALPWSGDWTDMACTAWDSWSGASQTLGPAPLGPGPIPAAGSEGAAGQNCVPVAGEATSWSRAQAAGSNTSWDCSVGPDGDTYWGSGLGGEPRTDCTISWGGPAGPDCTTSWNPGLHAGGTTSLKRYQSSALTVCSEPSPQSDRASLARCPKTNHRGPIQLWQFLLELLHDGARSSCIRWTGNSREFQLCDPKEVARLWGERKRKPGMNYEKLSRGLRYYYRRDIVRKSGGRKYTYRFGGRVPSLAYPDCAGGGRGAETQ
Particulars: protein: recombinant; tags: N-terminal GST; dsDNA, one strand shown. The gist of the method: as §1

A further assay deals with T10, ELF3 (Homo sapiens, UniProt P78545 1-371).
T10 sequence: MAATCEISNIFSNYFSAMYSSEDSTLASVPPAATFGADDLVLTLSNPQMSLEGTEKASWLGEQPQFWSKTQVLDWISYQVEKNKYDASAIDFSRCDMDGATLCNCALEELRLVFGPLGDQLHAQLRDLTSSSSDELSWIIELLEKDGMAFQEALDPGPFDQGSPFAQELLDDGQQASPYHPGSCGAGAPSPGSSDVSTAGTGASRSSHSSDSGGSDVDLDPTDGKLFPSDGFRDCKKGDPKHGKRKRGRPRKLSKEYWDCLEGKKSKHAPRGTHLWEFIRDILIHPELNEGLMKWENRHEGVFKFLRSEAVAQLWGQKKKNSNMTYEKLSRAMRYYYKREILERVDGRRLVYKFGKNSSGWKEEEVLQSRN
Particulars: protein: recombinant; tags: N-terminal GST; dsDNA, one strand shown. The essentials: as §1

A further assay addresses CRX (Homo sapiens, UniProt O43186 1-299). The note with it: protein: recombinant; tags: N-terminal GST; dsDNA, one strand shown. The essentials: as §1
The next assay has as its target ETV1 (Homo sapiens, UniProt P50549 1-477). Particulars: protein: recombinant; tags: N-terminal GST; dsDNA, one strand shown. The essentials: as §1

Chain of ELF4 (Q99607 whole entry): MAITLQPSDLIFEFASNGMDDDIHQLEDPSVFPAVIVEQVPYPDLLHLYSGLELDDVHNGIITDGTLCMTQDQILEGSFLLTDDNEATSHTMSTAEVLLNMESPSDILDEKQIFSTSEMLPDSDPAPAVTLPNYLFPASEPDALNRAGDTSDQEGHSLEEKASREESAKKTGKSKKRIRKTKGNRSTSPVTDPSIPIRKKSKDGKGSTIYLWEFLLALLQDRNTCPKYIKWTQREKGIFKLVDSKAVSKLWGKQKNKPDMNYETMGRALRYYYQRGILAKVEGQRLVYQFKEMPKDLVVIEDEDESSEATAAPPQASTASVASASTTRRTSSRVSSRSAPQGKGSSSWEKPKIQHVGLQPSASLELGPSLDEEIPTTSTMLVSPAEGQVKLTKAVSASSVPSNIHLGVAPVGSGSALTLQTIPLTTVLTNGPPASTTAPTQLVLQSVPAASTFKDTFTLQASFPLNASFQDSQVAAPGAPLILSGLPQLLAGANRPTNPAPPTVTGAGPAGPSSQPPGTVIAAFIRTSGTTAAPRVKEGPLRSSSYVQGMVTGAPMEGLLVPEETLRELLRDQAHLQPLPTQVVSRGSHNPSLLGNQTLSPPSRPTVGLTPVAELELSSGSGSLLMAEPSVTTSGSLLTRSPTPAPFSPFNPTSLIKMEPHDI
Chain of HSF1 (Q00613 whole entry): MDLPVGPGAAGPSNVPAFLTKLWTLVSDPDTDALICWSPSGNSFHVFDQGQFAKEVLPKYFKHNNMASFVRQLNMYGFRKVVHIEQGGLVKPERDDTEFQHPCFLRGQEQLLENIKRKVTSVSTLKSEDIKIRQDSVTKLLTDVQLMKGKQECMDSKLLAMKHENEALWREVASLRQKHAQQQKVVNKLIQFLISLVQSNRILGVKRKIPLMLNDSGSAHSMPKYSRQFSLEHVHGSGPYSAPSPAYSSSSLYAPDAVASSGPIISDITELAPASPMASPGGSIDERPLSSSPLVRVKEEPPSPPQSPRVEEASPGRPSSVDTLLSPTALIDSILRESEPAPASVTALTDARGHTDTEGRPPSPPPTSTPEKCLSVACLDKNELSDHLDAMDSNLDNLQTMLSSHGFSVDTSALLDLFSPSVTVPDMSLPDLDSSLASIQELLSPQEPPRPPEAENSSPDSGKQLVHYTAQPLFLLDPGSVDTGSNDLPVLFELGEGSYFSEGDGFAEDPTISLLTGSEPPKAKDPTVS
Chain of ETV5 (P41161 whole entry): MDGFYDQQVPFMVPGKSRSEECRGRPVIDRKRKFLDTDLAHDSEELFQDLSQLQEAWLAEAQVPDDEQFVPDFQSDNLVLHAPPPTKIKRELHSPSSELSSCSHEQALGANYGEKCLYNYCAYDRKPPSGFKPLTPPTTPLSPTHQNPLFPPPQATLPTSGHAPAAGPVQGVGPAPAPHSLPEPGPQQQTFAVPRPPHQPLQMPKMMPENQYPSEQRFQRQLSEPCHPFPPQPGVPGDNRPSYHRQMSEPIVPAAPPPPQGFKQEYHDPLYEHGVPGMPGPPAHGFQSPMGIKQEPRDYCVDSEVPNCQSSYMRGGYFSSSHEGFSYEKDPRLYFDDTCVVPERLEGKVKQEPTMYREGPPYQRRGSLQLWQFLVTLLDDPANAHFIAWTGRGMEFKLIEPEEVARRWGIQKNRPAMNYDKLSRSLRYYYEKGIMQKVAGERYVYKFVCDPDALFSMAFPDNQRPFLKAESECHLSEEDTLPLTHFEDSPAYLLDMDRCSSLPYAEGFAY
Chain of ELF1 (P32519 whole entry): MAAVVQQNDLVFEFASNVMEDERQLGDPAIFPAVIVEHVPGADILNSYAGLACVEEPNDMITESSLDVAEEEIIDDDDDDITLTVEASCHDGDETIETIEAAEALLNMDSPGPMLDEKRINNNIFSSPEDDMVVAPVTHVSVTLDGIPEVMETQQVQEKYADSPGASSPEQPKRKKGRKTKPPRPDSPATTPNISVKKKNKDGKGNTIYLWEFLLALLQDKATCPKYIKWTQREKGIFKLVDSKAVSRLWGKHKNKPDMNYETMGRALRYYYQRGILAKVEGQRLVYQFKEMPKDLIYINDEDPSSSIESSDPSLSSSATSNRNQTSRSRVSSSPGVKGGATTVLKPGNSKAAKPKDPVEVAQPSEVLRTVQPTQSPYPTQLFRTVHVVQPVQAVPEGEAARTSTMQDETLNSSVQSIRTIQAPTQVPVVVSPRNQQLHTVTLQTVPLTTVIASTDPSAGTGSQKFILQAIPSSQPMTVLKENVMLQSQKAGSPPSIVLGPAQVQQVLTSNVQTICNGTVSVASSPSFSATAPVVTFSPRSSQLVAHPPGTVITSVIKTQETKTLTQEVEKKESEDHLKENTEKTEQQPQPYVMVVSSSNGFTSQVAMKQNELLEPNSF
Chain of CRX (O43186 whole entry): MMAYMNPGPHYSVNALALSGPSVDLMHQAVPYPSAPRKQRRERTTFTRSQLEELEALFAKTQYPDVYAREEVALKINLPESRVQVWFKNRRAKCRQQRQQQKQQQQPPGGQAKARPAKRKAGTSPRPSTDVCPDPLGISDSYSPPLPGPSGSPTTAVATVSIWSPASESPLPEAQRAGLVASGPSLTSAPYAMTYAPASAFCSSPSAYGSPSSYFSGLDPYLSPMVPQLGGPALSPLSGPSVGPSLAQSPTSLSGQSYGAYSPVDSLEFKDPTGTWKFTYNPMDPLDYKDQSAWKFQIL
Chain of ETV1 (P50549 whole entry): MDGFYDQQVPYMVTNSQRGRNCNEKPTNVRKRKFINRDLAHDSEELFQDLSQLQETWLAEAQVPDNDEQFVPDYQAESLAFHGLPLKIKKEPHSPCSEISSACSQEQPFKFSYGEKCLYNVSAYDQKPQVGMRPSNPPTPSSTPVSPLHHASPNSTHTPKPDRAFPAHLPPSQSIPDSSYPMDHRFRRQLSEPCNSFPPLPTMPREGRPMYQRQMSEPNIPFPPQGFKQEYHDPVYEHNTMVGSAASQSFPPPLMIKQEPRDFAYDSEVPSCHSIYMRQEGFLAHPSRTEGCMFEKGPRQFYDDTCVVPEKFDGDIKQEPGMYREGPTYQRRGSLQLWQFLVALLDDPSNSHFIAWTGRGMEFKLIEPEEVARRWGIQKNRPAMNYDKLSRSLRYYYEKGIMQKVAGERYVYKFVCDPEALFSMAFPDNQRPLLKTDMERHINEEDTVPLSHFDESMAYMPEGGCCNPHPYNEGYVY

Turning to CAAATC, the binding signal with FLI1 is 1.06 fold enrichment (6-mer frequency, TF over GST control); with ELK1 it was 1.08 fold enrichment (6-mer frequency, TF over GST control); in the assay with ERG, 1.14 fold enrichment (6-mer frequency, TF over GST control); with ELF1 it was 1.16 fold enrichment (6-mer frequency, TF over GST control); in the assay with EHF, 1.12 fold enrichment (6-mer frequency, TF over GST control); with SPI1, 1.04 fold enrichment (6-mer frequency, TF over GST control). The binding signal is 1.11 fold enrichment (6-mer frequency, TF over GST control) with SPIB; 1.01 fold enrichment (6-mer frequency, TF over GST control) with ELK3; 1.16 fold enrichment (6-mer frequency, TF over GST control) in the assay with FEV; 1.14 fold enrichment (6-mer frequency, TF over GST control) with ETV5; 1.29 fold enrichment (6-mer frequency, TF over GST control) with HSF1; 1.17 fold enrichment (6-mer frequency, TF over GST control) in the assay with SPIC. In addition, the binding signal is 1.12 fold enrichment (6-mer frequency, TF over GST control) with ELF4; 1.17 fold enrichment (6-mer frequency, TF over GST control) with ELK4; 1.1 fold enrichment (6-mer frequency, TF over GST control) with ETV2; 1.12 fold enrichment (6-mer frequency, TF over GST control) with ELF3; 1.69 fold enrichment (6-mer frequency, TF over GST control) in the assay with CRX; 1.15 fold enrichment (6-mer frequency, TF over GST control) with ETV1.
